Laboratory results published in PubChem BioAssay AID2102 (Southern Research Specialized Biocontainment Screening …, 2009).
The whole screen tested about 1,100 compounds, of which about 210 (19%) were called active. How the calls were made is not given here. Not all results are given here. Results with a measured potency or affinity are listed apart.

Test: cell viability loss from selected hits – cytotoxicity control for SV40 T antigen inhibitor project, dose response (AID 2102);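 further: cells exposed to compounds for 72 hours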
Details: Host cell viability cytotoxicity counter-screen; series mostly up to 50 µM

**Q.** For `CN1CC(C(=O)O)Cc2c1ccc1ccccc21` (stereo unspecified), which outcome is on record?
**A.** The outcome was “inactive”.

**Q.** With `COc1cc(C(=O)Nc2ccc(O)cc2)ccc1OC(C)=O` as the compound, how does the outcome read?
**A.** Its outcome is “inactive”.

**Q.** With `CN(C)c1ccc(NC(N)=S)cc1` as the compound, how does the outcome read?
**A.** Its outcome is “inactive”.

**Q.** For `COc1cc(/C=N/NC(=O)c2cccc(S(=O)(=O)N3CCCC3)c2)ccc1O`, which outcome is on record?
**A.** The outcome was “inactive”.

**Q.** For `Cc1nc(-c2ccc(O)c(O)c2)cs1`, which outcome is on record?
**A.** Its outcome is “inactive”.

**Q.** With `Cc1ccc(S(=O)(=O)Nc2nc(C)cc(N/N=C/c3ccc(O)cc3)n2)cc1` as the compound, how does the outcome read?
**A.** The outcome was “inactive”.

**Q.** For `CCOc1cc(/C=C2\SC(=O)N=C2N)ccc1O`, which outcome is on record?
**A.** The outcome was “inactive”.

**Q.** With `Nc1nc2ccc(N3CCOCC3)cc2s1` as the compound, how does the outcome read?
**A.** Its outcome is “inactive”.

**Q.** With `COc1cc(C(=O)Nc2ccc(N(C)C)cc2)cc(OC)c1OC` as the compound, how does the outcome read?
**A.** The outcome was “inactive”.

**Q.** Which outcome does the source give for `Oc1ccc(-c2csc(Nc3ccccn3)n2)cc1O` here?
**A.** The outcome was “inactive”.

**Q.** For `CN(C)c1ccc(Nc2nc(-c3cccnc3)cs2)cc1`, which outcome is on record?
**A.** The outcome was “inactive”.

**Q.** For `CC(=O)c1cccc(S(=O)(=O)N2CCCC(c3nc(-c4ccc(C)o4)no3)C2)c1` (stereo unspecified), which outcome is on record?
**A.** Its outcome is “inactive”.

**Q.** With `Cc1cc(C)nc(SCc2cc(=O)c(OC(=O)c3ccc(S(=O)(=O)N4CCCC4)cc3)co2)n1` as the compound, how does the outcome read?
**A.** The outcome was “inactive”.

**Q.** With `CC(C)c1ccc(S(=O)(=O)N2CCN(CCC(=O)Nc3ccc(N(C)C)cc3)CC2)cc1` as the compound, how does the outcome read?
**A.** The outcome was “inactive”.

**Q.** Which outcome does the source give for `Nc1nc(-c2ccco2)cs1` here?
**A.** The outcome was “inactive”.

**Q.** With `Cc1ccsc1/C=N/n1c(-c2cccnc2)n[nH]c1=S` as the compound, how does the outcome read?
**A.** Its outcome is “inactive”.

**Q.** Which outcome does the source give for `COc1cc(/C=N/NC(=O)c2ccoc2C)cc(OC)c1O` here?
**A.** The outcome was “inactive”.

**Q.** Which outcome does the source give for `O=C(CCN1C(=O)/C(=C/c2ccco2)SC1=S)Nc1ccc(C(=O)O)c(O)c1` here?
**A.** The outcome was “inactive”.

**Q.** With `O=C(CCN1C(=O)/C(=C\c2ccco2)SC1=S)Nc1ccc(C(=O)O)c(O)c1` as the compound, how does the outcome read?
**A.** The outcome was “inactive”.

**Q.** For `COc1cc(/C=N/NC(=O)CSc2ccccn2)ccc1O`, which outcome is on record?
**A.** Its outcome is “inactive”.

**Q.** Which outcome does the source give for `Cc1ccc(NC(=O)CN2C(=O)N/C(=C\c3cccn3-c3cccc(C(=O)O)c3)C2=O)cc1` here?
**A.** The outcome was “inactive”.

**Q.** For `CN(C)c1ccc(N2C(=O)CC(Nc3ccc(N4CCOCC4)cc3)C2=O)cc1` (stereo unspecified), which outcome is on record?
**A.** Its outcome is “inactive”.

**Q.** For `Oc1ccc(/C=N/Nc2nccnc2Cl)cc1`, which outcome is on record?
**A.** Its outcome is “inactive”.

**Q.** With `Cc1cc(O)ccc1N/C=C1\CCCC1=O` as the compound, how does the outcome read?
**A.** The outcome was “inactive”.

**Q.** With `O=c1c2c([N+](=O)[O-])cc([N+](=O)[O-])cc2sn1Cc1ccccc1` as the compound, how does the outcome read?
**A.** The outcome was “inactive”.

**Q.** With `CC1(C)N([O-])c2cc([N+](=O)[O-])ccc2[N+]1=O` as the compound, how does the outcome read?
**A.** The outcome was “inactive”.

**Q.** With `Cn1c(SCC(=O)c2ccc(O)c(O)c2)nnc1-c1cccs1` as the compound, how does the outcome read?
**A.** Its outcome is “inactive”.

**Q.** With `O=c1cc(-c2ccc(Br)cc2)[nH][nH]1` as the compound, how does the outcome read?
**A.** Its outcome is “inactive”.

**Q.** Which outcome does the source give for `O=C(NC(=S)Nc1ccc(O)cc1)c1ccccc1Cl` here?
**A.** The outcome was “inactive”.

**Q.** Which outcome does the source give for `COc1cc(/C=N/Nc2nc3ccccc3[nH]2)cc(OC)c1O` here?
**A.** Its outcome is “inactive”.

**Q.** For `Nc1ccc2nc(CCCCCCCCc3nc4ccc(N)cc4[nH]3)[nH]c2c1`, which outcome is on record?
**A.** Its outcome is “inactive”.

**Q.** For `O=c1c2ccccc2sn1-c1nccs1`, which outcome is on record?
**A.** Its outcome is “inactive”.

**Q.** For `Cc1ccnc(-n2sc3ccccc3c2=O)n1`, which outcome is on record?
**A.** Its outcome is “inactive”.

**Q.** For `COc1ccc(/C=N/NC(=O)c2ccoc2C)cc1O`, which outcome is on record?
**A.** The outcome was “inactive”.

**Q.** Which outcome does the source give for `O=C(Nc1ccc(O)cc1)c1ccc2c(c1)C(=O)N(N1C(=O)c3ccccc3C1=O)C2=O` here?
**A.** The outcome was “inactive”.

**Q.** With `CC(C)c1ccc(C2CC(=O)N3CN(C)CSC3=C2C#N)cc1` (stereo unspecified) as the compound, how does the outcome read?
**A.** Its outcome is “inactive”.

**Q.** For `O=C(CCCCl)NC1=NN(c2ccccc2)C(=O)C1`, which outcome is on record?
**A.** Its outcome is “inactive”.

**Q.** For `CCOc1cc(/C=C2/N=C(C)C(C(=O)OC)=C2O)ccc1O`, which outcome is on record?
**A.** The outcome was “inactive”.

**Q.** For `NC1=NC(=O)/C(=C\c2ccco2)S1`, which outcome is on record?
**A.** The outcome was “inactive”.

**Q.** Which outcome does the source give for `C=CCOc1ccccc1CNc1ccc2[nH]c(=O)[nH]c2c1` here?
**A.** The outcome was “inactive”.

**Q.** With `O=c1[nH]c2ccc(NCc3ccc(F)cc3)cc2[nH]1` as the compound, how does the outcome read?
**A.** Its outcome is “inactive”.

**Q.** With `COc1cc(/C=N/NC(=O)c2ccccc2O)ccc1OC(=O)CC1SC(=O)NC1=O` (stereo unspecified) as the compound, how does the outcome read?
**A.** The outcome was “inactive”.

**Q.** With `CCOc1cc(/C=N/Nc2nc(-c3cccs3)c(NC(C)=O)s2)ccc1O` as the compound, how does the outcome read?
**A.** Its outcome is “inactive”.

**Q.** Which outcome does the source give for `COc1cc(/C=N\Nc2nc(-c3cccs3)c(NC(C)=O)s2)ccc1O` here?
**A.** Its outcome is “inactive”.

**Q.** For `CCN(CC)c1ccc(NC(=O)COC(=O)COc2ccccc2[N+](=O)[O-])cc1`, which outcome is on record?
**A.** The outcome was “inactive”.

**Q.** For `CCOC(=O)C[n+]1c(C)sc2ccc(OC)cc21`, which outcome is on record?
**A.** The outcome was “inactive”.

**Q.** With `CC(Nc1ccc(N2CCOCC2)cc1)C(=O)N1c2ccccc2CC1C` (stereo unspecified) as the compound, how does the outcome read?
**A.** Its outcome is “inactive”.

**Q.** For `COc1cc(/C=N/NC(=O)c2cccs2)ccc1O`, which outcome is on record?
**A.** The outcome was “inactive”.

**Q.** Which outcome does the source give for `CCOC(=O)c1cc(-c2ccc(N)cc2)sc1N` here?
**A.** The outcome was “inactive”.

**Q.** For `CCN(CC)c1ccc(/C=N/O)cc1`, which outcome is on record?
**A.** Its outcome is “inactive”.

**Q.** For `Oc1ccc(/C=N/N2CCN(c3ccccn3)CC2)cc1`, which outcome is on record?
**A.** Its outcome is “inactive”.

**Q.** For `COc1cc(/C=N/NC(=O)C2COc3ccccc3O2)ccc1O` (stereo unspecified), which outcome is on record?
**A.** Its outcome is “inactive”.

**Q.** Which outcome does the source give for `COc1cc(/C(C)=N/NC(=O)CSc2nc3ccccc3[nH]2)ccc1O` here?
**A.** The outcome was “inactive”.

**Q.** Which outcome does the source give for `O=C(CC1SC(=O)N(c2ccccc2)C1=O)Nc1cccc2ccccc12` (stereo unspecified) here?
**A.** Its outcome is “inactive”.

**Q.** For `Cc1csc(N/N=C/c2ccc(O)c([N+](=O)[O-])c2)n1`, which outcome is on record?
**A.** Its outcome is “inactive”.

**Q.** For `CCN(CC)c1ccc(NC(=O)c2cccc(F)c2)c(C)c1`, which outcome is on record?
**A.** Its outcome is “inactive”.

**Q.** For `CCN(CC)c1ccc(NC(=O)c2cccnc2)c(C)c1`, which outcome is on record?
**A.** Its outcome is “inactive”.

**Q.** Which outcome does the source give for `Oc1ccc(C=Nc2ccc(N3CCOCC3)cc2)c(O)c1` here?
**A.** The outcome was “inactive”.

**Q.** Which outcome does the source give for `COc1cc(SC#N)ccc1N=Cc1c(C)[nH]n(-c2ccc(C)cc2C)c1=O` here?
**A.** Its outcome is “inactive”.

**Q.** For `O=C1c2ccccc2NC2(CCCCC2)N1c1ccc(O)cc1`, which outcome is on record?
**A.** Its outcome is “inactive”.

**Q.** For `CCN(CC)c1ccc(NC(=O)CSc2nnc3nc(C)cc(C)n23)cc1`, which outcome is on record?
**A.** The outcome was “inactive”.

**Q.** Which outcome does the source give for `COC(=O)C1=C(O)/C(=C/c2cccc(OC)c2O)N=C1C` here?
**A.** Its outcome is “inactive”.

**Q.** With `CC(=O)Nc1ccc(N2CCCCC2)cc1` as the compound, how does the outcome read?
**A.** Its outcome is “inactive”.

**Q.** For `CN(C)c1ccc(NC(=O)CN2CCN(c3ccc(F)cc3)CC2)cc1`, which outcome is on record?
**A.** Its outcome is “inactive”.

**Q.** For `COc1cc(/C=N/NC(=O)CNc2n[nH]c(=O)[nH]c2=O)ccc1O`, which outcome is on record?
**A.** Its outcome is “inactive”.

**Q.** With `COc1ccc(OC)c(CCNC(=O)Cn2sc3nc(C)cc(C)c3c2=O)c1` as the compound, how does the outcome read?
**A.** Its outcome is “inactive”.

**Q.** Which outcome does the source give for `CCN(CC)S(=O)(=O)c1ccc(C(=O)Oc2coc(CSc3nc(C)cc(C)n3)cc2=O)cc1` here?
**A.** Its outcome is “inactive”.

**Q.** Which outcome does the source give for `FC(F)(F)C1CCCN(c2nsc3ccccc23)C1` (stereo unspecified) here?
**A.** The outcome was “inactive”.

**Q.** For `Nc1ncc(N=Nc2cc(C(=O)O)ccc2Cl)s1`, which outcome is on record?
**A.** Its outcome is “inactive”.

**Q.** Which outcome does the source give for `CCn1c(SCC(=O)c2ccc(O)c(O)c2)nnc1-c1ccccc1OC` here?
**A.** The outcome was “inactive”.

**Q.** For `COc1cc(/C=N/NC(=O)c2nnn(-c3nonc3N)c2-c2cccs2)ccc1O`, which outcome is on record?
**A.** The outcome was “inactive”.
